Consider 10 molecules from PubChem BioAssay (NCATS).

Records with an inconclusive call do not appear. Values without a mark were called inactive. Calls of active or inactive are those of the source. Calls come from the whole dose curve; as a rule, active = well fitted curve in the direction sought with a large enough effect; inconclusive = small, poorly fitted or top-dose-only effect, or another doubt; inactive = no such curve, though single readings can be large; an effect the other way counts as inactive or inconclusive.

A short description of experiment [1]: BET inhibitor-based combinations targeting novel dependencies in MECOM-rearranged (r) AML: UCSD-AML1 cell line (AID 2202235).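 Note: series mostly up to about 46 µM; plate controls were DMSO vehicle wells for no effect and blank wells for full effect; nearly all actives have a fitted effect of over 40% in size.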 Summed up:
(§1)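 Activity is given as area under the curve and as Z-AUC, mean-centred within each cell line. It comes from 11-point dose curves normalized to DMSO and empty wells. CellTiter-Glo luminescence was read after 48 hr drug exposure of 500 cells/well.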

Experiment [2] can be described thus: BET inhibitor-based combinations targeting novel dependencies in MECOM-rearranged (r) AML: AML-194 cell line (AID 2202237; note: nearly all actives have a fitted effect of over 40% in size; note: potency is the fitted concentration of half-maximal effect). An outline of the steps: (§2)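 Cells were plated at 500 per well and exposed to an 11-point dose series of each drug for 48 hr. Viability was measured by CellTiter-Glo luminescence, normalized to DMSO and empty-well controls, and summarized as AUC and per-cell-line Z-AUC.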

Experiment [3] is described as follows: BET inhibitor-based combinations targeting novel dependencies in MECOM-rearranged (r) AML: SET-2 cell line (AID 2202231).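 For viability: plate controls were DMSO treated cells for no effect and wells without cells for full effect.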 Note: nearly all actives have a fitted effect of over 35% in size. Note: potency is the fitted concentration of half-maximal effect. As to conditions: SET-2 AML cells viability, CellTiter-Glo luminescence, 48 h; viability: hits give low values, concentration not given here. An outline of the steps: as §2
A short description of experiment [4]: BET inhibitor-based combinations targeting novel dependencies in MECOM-rearranged (r) AML: MV-4-11 cell line (AID 2202233). Note: nearly all actives have a fitted effect of over 45% in size. Note: potency is the fitted concentration of half-maximal effect. An outline of the steps:
as §1

A short description of experiment [5]: BET inhibitor-based combinations targeting novel dependencies in MECOM-rearranged (r) AML: AML-191 cell line (AID 2202236; note: nearly all actives have a fitted effect of over 35% in size; note: potency is the fitted concentration of half-maximal effect). An outline of the steps: as §2
Experiment [6] is described as follows: BET inhibitor-based combinations targeting novel dependencies in MECOM-rearranged (r) AML: HNT-34 cell line (AID 2202234). Note: nearly all actives have a fitted effect of over 35% in size. Note: potency is the fitted concentration of half-maximal effect. Summed up: as §1
Experiment [7] in a line: BET inhibitor-based combinations targeting novel dependencies in MECOM-rearranged (r) AML: OCI-AML3 cell line (AID 2202232). Note: nearly all actives have a fitted effect of over 35% in size. Note: potency is the fitted concentration of half-maximal effect. As to conditions: Potency: OCI-AML3 viability. Summed up:
as §2

`CC(C)(NC(=O)O[C@@H]1CN2CCC1CC2)c1csc(-c2ccc(F)cc2)n1`: the Potency entry in experiment [1] and in experiment [2] was “inactive” in each case.
For the molecule `CCCCCCC(C)(C)c1cc(O)c2c(c1)OC(C)(C)C1CC=C(CO)C[C@H]21` (some centres not stated), the Potency was 23.5 µM (active) in experiment [3], 29.5 µM (active) in experiment [4], 18.6 µM (active) in experiment [5] and 23.5 µM (active) in experiment [2].
Turning to `O=S(=O)(F)Cc1ccccc1`, the viability in experiment [3] is 112%. Besides, the Potency result in experiment [6], in experiment [1] and in experiment [5] was “inactive” in each case.
As to `COc1ccc(C(=O)c2c(C)n(CCN3CCOCC3)c3ccccc23)cc1`, the Potency in experiment [3] was 8.33 µM (active); in experiment [4], 2.63 µM (active); in experiment [5], 2.63 µM (active); in experiment [2] it was 1.48 µM (active).
As for `COc1cc(C)[nH]c(=O)c1CNC(=O)c1c(C)n([C@H](C)C2CCN(CC(F)(F)F)CC2)c2ccccc12`, the Potency result in experiment [4], in experiment [6], in experiment [1], in experiment [5] and in experiment [2] was “inactive” throughout.
With `O=c1cccc2n1CC1CNC[C@H]2C1`, the Potency result in experiment [1] and in experiment [5] was “inactive” throughout.
For the molecule `CC1(C)CC(O)CC(C)(C)N1O`, the Potency entry in experiment [7], in experiment [6], in experiment [1], in experiment [5] and in experiment [2] was “inactive” each time.
Regarding `COC(=O)[C@@]12OC[C@]34[C@H]([C@@H](O)[C@@H]1O)[C@@]1(C)CC(=O)C(O)=C(C)[C@@H]1C[C@H]3OC(=O)[C@H](OC(=O)/C=C(\C)C(C)C)[C@@H]24`, the Potency was 0.0074 µM (active) in experiment [7]; 0.003 µM (active) in experiment [4]; 4.2 nM (active) in experiment [6]; 0.0066 µM (active) in experiment [5]; 0.0059 µM (active) in experiment [2].
As to `C[C@]12CC[C@H]3[C@@H](CC[C@@]45O[C@@H]4C(O)=C(C#N)C[C@]35C)[C@@H]1CC[C@@H]2O`, the Potency entry in experiment [5] and in experiment [2] was “inactive” throughout.
Turning to `CC1(C)C(=O)N(c2ccc(C#N)c(C(F)(F)F)c2)C(=S)N1Cc1ccc(-c2cn[nH]n2)cc1`, the Potency was 11.8 µM (active) in experiment [7], 18.6 µM (active) in experiment [5] and 20.9 µM (active) in experiment [2]. In addition, the Potency result in experiment [1] is “inactive”.
